{
  "source": "PubChem BioAssay AID504915",
  "about": "(The Scripps Research Institute Molecular Screening Center, 2011)",
  "note": "The other results are listed elsewhere or left out. A number with no mark means an inactive call. The source made the active and inactive calls. Rule as the data show it: active = activation above about 17%; inactive = the rest.",
  "data": [
    {"target": "5-hydroxytryptamine receptor 5A (Homo sapiens) (UniProt P47898)", "sequence (P47898 whole entry, looked up)": "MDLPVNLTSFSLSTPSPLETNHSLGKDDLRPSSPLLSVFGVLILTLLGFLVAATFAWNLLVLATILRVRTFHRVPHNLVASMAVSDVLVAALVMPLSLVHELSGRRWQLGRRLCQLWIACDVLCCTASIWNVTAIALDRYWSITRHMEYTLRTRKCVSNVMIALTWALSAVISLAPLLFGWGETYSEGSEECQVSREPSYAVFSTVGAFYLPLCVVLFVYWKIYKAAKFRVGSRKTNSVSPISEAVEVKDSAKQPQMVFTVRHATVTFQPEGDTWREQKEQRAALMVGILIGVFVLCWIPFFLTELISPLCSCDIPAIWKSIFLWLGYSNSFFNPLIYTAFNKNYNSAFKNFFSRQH", "experiment": "activation of human 5-HT5A receptor – cell-based, luminescence, confirmation (AID 504915);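 also: 0% = cells with vehicle only and 100% = full reference agonist response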", "details": "HTR5A agonist cell assay, at 9.3 µM, stronger effect = higher value", "values": [
      {"smiles": "CNC(=S)N/N=C/c1ccc(OCc2ccccc2)c(Br)c1", "activation": "0.4%"},
      {"smiles": "CC(C)OC(=O)c1c(NC(=O)c2ccco2)sc2c1CCCC2", "activation": "0.39%"},
      {"smiles": "C/C(=N\\NC(=O)CNc1cccc2ccccc12)c1ccc(Br)s1", "activation": "1.77%"},
      {"smiles": "CN1c2ccc(C=O)c3c(C=O)ccc(c23)N(C)C1(C)C", "activation": "-0.75%"},
      {"smiles": "COC(=O)c1cc(S(=O)(=O)N2CCN(c3cc(C)ccc3C)CC2)c[nH]1", "activation": "0.19%"},
      {"smiles": "CCCN(CCc1ccccc1)C1CCc2c(O)cccc2C1", "note": "(stereo not given)", "activation": "37.2% (active)"},
      {"smiles": "COC(=O)c1cc(C(=O)OCC(=O)Nc2cc(C)on2)cc([N+](=O)[O-])c1", "activation": "1.23%"},
      {"smiles": "COc1cccc(/C=N/NC(=O)c2[nH]nc3c2CCc2ccccc2-3)c1O", "activation": "-2.75%"},
      {"smiles": "O=C(OC12CC3CC(CC(C3)C1)C2)c1ccc(NCc2cc(O)ccc2O)cc1", "activation": "7.13%"},
      {"smiles": "CCn1nc(C(=O)OCC(=O)N2c3ccccc3CC2C)c2ccccc2c1=O", "note": "(stereo not given)", "activation": "-1.95%"},
      {"smiles": "CC1(C)C2CCC1(CS(=O)(=O)NCCc1c[nH]c3ccccc13)C(=O)C2", "note": "(stereo not given)", "activation": "35.4% (active)"},
      {"smiles": "COc1ccc(S(=O)(=O)N2CCN(CC(=O)N3c4ccccc4CC3C)CC2)cc1OC", "note": "(stereo not given)", "activation": "5.85%"},
      {"smiles": "Cc1c(C(=O)OCC(=O)N(CCC#N)c2ccccc2)oc2c1ccc1ccccc12", "activation": "61.4% (active)"},
      {"smiles": "COc1ccc(/C=C(\\C#N)c2c[nH]c3ccccc23)cc1", "activation": "0.48%"},
      {"smiles": "CC(=O)COc1ccc2c(-c3ccccc3)cc(=O)oc2c1", "activation": "4.18%"}
    ]}
  ]
}
